Measurements published in the supplement of paper PMC6555819.

Each sequence was assayed on RARb:RXRa (NR concentration 270 nM, RXRa partner concentration 90 nM) (assay: PBM binding z-score (relative to random genomic background probes); higher = stronger binding; sequences stand for … in GC…GCGATTGACAGCGTAGAATGAAGG).
How it was run: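 The probes on custom Agilent 4×180K protein-binding microarrays were double-stranded, with 34-nt variable regions bearing direct-repeat seeds, single-nucleotide variants, half-site ablations and random human genomic background sequences. Incubation lasted 1 h with ligand-free nuclear receptor dimers in PBS pH 7.4, 2% milk, 0.02% Triton X-100, 1 mM DTT, 0.2 mg/mL BSA and 0.4 mg/ml salmon testes DNA. Antibodies against each partner (one per run) detected bound dimers, and fluorescence scans were regression-normalized. Binding z-scores take the random background probes as reference.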
Sequence CGTCCAAGGTCAAAGGGCAGTGAAGAGATGACGG has a PBM binding z-score of 5.36.
CCGACTGGGGCAGAAAGGTTACCAGACCATCCGG gave a PBM binding z-score of 1.89.
For AGTCAAAGTTCATCTCGGTAACGTAAGATATGCT, the PBM binding z-score was 5.06.
TATACAGGGTCAAAGGCCAGAGTACGAATGTCGA showed a PBM binding z-score of 4.5.
Sequence AGAACGAGGGCAATGACTTGATAGCACGGGTGGC has a PBM binding z-score of 2.11.
For GGAGCGAGGGCAAGTTGATAGCAGAGTTTGATGG, the PBM binding z-score was 2.56.
TCTTATAGATCAGCAGGTTAAGAAAGCTGGCCAA was tested, and the PBM binding z-score was 0.115.
GCTGCTAGGTGAACTGATGGTCAGCTAAAGCTCG gave a PBM binding z-score of 0.944.
In the case of AGAATGACGTTACCAAAGATCAGGGAAACGCTTG, the PBM binding z-score was -0.301.
For ATACAAAGGTGATCGTGAGGTCGTTGATACTAAC, the PBM binding z-score was 2.54.
In the case of GCGTATAGGTAATACAAGGTGAAAGTCCGATTGT, the PBM binding z-score was 0.576.
Work on TCTAGCAGGCCAGAAGGTCACTCAAGAGGTACGG yielded a PBM binding z-score of 3.28.
CCTTACGGGTCACTCCAGGTTATAGCGTCGGAGT showed a PBM binding z-score of 3.74.
With ATCTCTAGGTAACAAGTGCAGTGAAAGAGAGGAC the PBM binding z-score was 0.586.
GATACAGGGTCTGCTAGAGGCCAGAGTATGGAAA was tested, and the PBM binding z-score was 0.305.
TGTGCTAGGTCAACGATGGTCAGCTAATCTGCTA gave a PBM binding z-score of 4.15.
ATCTCTAGGGAACCAAGTTCAGTGAATGCCGAAC gave a PBM binding z-score of 0.674.
In the case of TCTATTAGTTGAAGGGCAACCAACGAGTCCGTTT, the PBM binding z-score was 1.46.
CGAACTAGGTCAGAACAGGACAGTAAAGGATGAT was tested, and the PBM binding z-score was 2.92.
Sequence CCAGACAGCTGAGAAGGTAACTCAGCCTCGATTA has a PBM binding z-score of -1.71.
TAGCCCAGGTCATGCGGGCCAGTATAGTGTCGGC gave a PBM binding z-score of 3.74.
For CGAACGAGGGCAGGAGTTGATAGCAAATGCCGAT, the PBM binding z-score was 1.8.
